Experimental findings from PubChem BioAssay (NCATS) are described below.

Results filed as inconclusive are left out. Active and inactive are the calls of the source. Unless noted, calls follow the shape of the dose curve; as a rule, active = well fitted inhibition curve with a large enough effect; inconclusive = small, poorly fitted or top-dose-only effect; inactive = flat fitted curve, though single readings scatter.

Test [1] can be described thus: qHTS drug screen for cell cycle checkpoint inhibitors in PARPi-resistant BRCA-mutant ovarian cancer cell lines. (AID 1963452; calls by dose curve). The following applies: PEO1/OlaR viability, CellTiter-Glo luminescence, 96 h, stronger effect = lower value. The gist of the method: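 PEO1, PEO4 and PEO1/OlaR ovarian cancer cells, 600 per well, exposed 96 h at 37C to a dilution series. Viability read by CellTiter-Glo luminescence, normalized to DMSO and empty wells; activity summarized as Z-AUC.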

The nature of test [2]: qHTS for identification of novel therapeutic agents for treatment of microphthalmiaassociated transcription factor (MiT) renal cell carcinoma (RCC) (AID 1963991). The following applies: CellTiter-Glo, 48 h, stronger effect = lower value. An outline of the steps:
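Three TFE3-fusion RCC lines (UOK109, UOK124, UOK145), 500 cells/well in complete medium, were treated with MIPE 4.0 compounds for 48 hours at 37 C. Viability was by CellTiter-Glo luminescence, normalized to DMSO (100%) and empty wells (0%); curves fitted over 11 concentrations.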

The nature of test [3]: qHTS profiling for inhibitors of Plasmodium falciparum proliferation (AID 504749). Also: nearly all actives have a fitted effect of over 60% in size. Also: potency is read from the fitted curve at half-maximal effect.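 As to activity, negative = inhibition: 0% = DMSO vehicle and full inhibition = artemisinin control.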 The following applies: P. falciparum in erythrocytes, SYBR Green DNA, 72 h. The gist of the method: (§1)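 SYBR Green fluorescence (ex 485 nm, em 535 nm) reports parasite DNA after 72 h compound exposure of infected red cells at 0.3% parasitemia, 2.5% hematocrit; signal normalized to 0.29 uM artemisinin and vehicle wells.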

Test [4] relates to 3D7. The test is described as above. Particulars: P. falciparum in erythrocytes, SYBR Green DNA, 72 h; series mostly up to 28.7 µM. The gist of the method: as §1
For test [5], the system named is 7G8. Described as above. Particulars: P. falciparum in erythrocytes, SYBR Green DNA, 72 h; series mostly up to 28.7 µM. The gist of the method: as §1
The subject of test [6] is AA1029. The description is as above. Particulars: P. falciparum in erythrocytes, SYBR Green DNA, 72 h; series mostly up to 28.7 µM. The gist of the method:
as §1

Test [7] deals with AS120. The test is described as above. Particulars: P. falciparum in erythrocytes, SYBR Green DNA, 72 h; series mostly up to 28.7 µM. An outline of the steps:
as §1

In test [8] the test system is ATS189. The test is described as above. The following applies: P. falciparum in erythrocytes, SYBR Green DNA, 72 h; series mostly up to 28.7 µM. An outline of the steps:
as §1

Test [9] relates to ATS95. The test is described as above. The following applies: P. falciparum in erythrocytes, SYBR Green DNA, 72 h; series mostly up to 28.7 µM. The gist of the method:
as §1

For test [10], the system named is C2A. The test is described as above. Particulars: P. falciparum in erythrocytes, SYBR Green DNA, 72 h; series mostly up to 28.7 µM. An outline of the steps:
as §1

Test [11] deals with CP185. The description is as above. The following applies: P. falciparum in erythrocytes, SYBR Green DNA, 72 h; series mostly up to 28.7 µM. The gist of the method:
as §1

Test [12] has as its system CP191. The test is described as above. Particulars: P. falciparum in erythrocytes, SYBR Green DNA, 72 h; series mostly up to 28.7 µM. An outline of the steps: as §1
Test [13] concerns CP194. Described as above. The following applies: P. falciparum in erythrocytes, SYBR Green DNA, 72 h; series mostly up to 28.7 µM. An outline of the steps:
as §1

Test [14] relates to CP201. Described as above. Particulars: P. falciparum in erythrocytes, SYBR Green DNA, 72 h; series mostly up to 28.7 µM. The gist of the method: as §1
For test [15], the system named is CP192. The description is as above. The following applies: P. falciparum in erythrocytes, SYBR Green DNA, 72 h; series mostly up to 28.7 µM. The gist of the method:
as §1

The mark [16] stands for this setting: measured here: PEO1 parental Z-AUC.
Setting [17] is: TFE3-RCC UOK109 viability, measured here: UOK109 Z-AUC.
The mark [18] stands for this setting: TFE3-RCC viability, measured here: UOK124 Z-AUC.
Setting [19] is: TFE3-RCC viability, measured here: UOK145 Z-AUC.
Where [20] appears, read: at 28.7 µM (top of the series), parasite line A.
Where [21] appears, read: at 28.7 µM (top of the series), parasite line B.
Where [22] appears, read: at 12.8 µM (top of the series), parasite line A.
[23] abbreviates: at 12.8 µM (top of the series), parasite line B.

Consider `CC(C)Oc1ccc2c(=O)c(-c3ccccc3)coc2c1`, for which the Z-AUC in test [1] is 0.208 (inactive); in test [1] (setting [16]), -0.757; in [1] (measured here: PEO4 Z-AUC), -0.189. The z-score is 0.973 in test [2] (setting [17]), 0.495 in [2] (setting [18]) and -0.312 in test [2] (setting [19]).

For the molecule `COC(=O)C1=C(C)NC(C)=C(C(=O)OCCCN2CCC(c3ccccc3)(c3ccccc3)CC2)C1c1cccc([N+](=O)[O-])c1` (stereo not drawn), the figures for the Z-AUC in [1], in [1] (setting [16]) and in test [1] (measured here: PEO4 Z-AUC) were 0.516 (inactive), 0.68 and 0.403, respectively. Moreover, the z-score in [2] (setting [17]) was determined as 1.29; in test [2] (setting [18]) it was 0.568; in [2] (setting [19]), 0.759. The Potency in test [3] (parasite line A) is 4.47 µM (active); in [3] (parasite line B) it was 6.31 µM (active); in test [4], 2.82 µM (active); in test [5], 2 µM (active); in [6] it was 4.47 µM (active); in [7], 2.82 µM (active). The Potency in [8] is 4.47 µM (active); in test [9], 5.01 µM (active); in test [10], 3.98 µM (active); in test [11] it was 7.08 µM (active); in test [12] it was 4.47 µM (active); in test [13], 5.36 µM (active). The Potency in [14] is 9.53 µM (active).

With `O=C(O)c1cn(-c2ccc(F)cc2)c2cc(N3CCNCC3)c(F)cc2c1=O`, the Z-AUC was 0.692 (inactive) in test [1], 0.709 in test [1] (setting [16]) and 0.947 in test [1] (measured here: PEO4 Z-AUC). In addition, the z-score in [2] (setting [17]) worked out at 0.863; in [2] (setting [18]) it was 0.568; in test [2] (setting [19]), 0.628. The activity, negative = inhibition is -18.3% (inactive) in test [3] (setting [20]) and -17.6% (inactive) in test [3] (setting [21]). For the same molecule, the Potency result in [4], in test [7], in test [8], in [10], in test [12] and in test [15] was “inactive” throughout.

Turning to `Oc1ccc(OCc2ccccc2)cc1`, the Z-AUC was 0.481 (inactive) in test [1], 0.491 in test [1] (setting [16]) and 0.0323 in test [1] (measured here: PEO4 Z-AUC). The z-score in [2] (setting [17]) stood at 1.11; in test [2] (setting [18]), 0.685; in test [2] (setting [19]) it was 1.26. In addition, the activity, negative = inhibition in [3] (setting [22]) was -21.7% (inactive); in test [3] (setting [23]) it was -19.8% (inactive). Also, the Potency entry in test [5], in test [6], in test [7], in test [8], in test [9] and in [10] was “inactive” in each case. For the same molecule, the Potency result in test [11], in test [12], in test [15], in test [13] and in test [14] was “inactive” in each case.

Consider `Cc1ccc(C)c(OCCCC(C)(C)C(=O)O)c1`, for which the Z-AUC was 1.52 (inactive) in test [1], 1.37 in [1] (setting [16]) and 1.5 in test [1] (measured here: PEO4 Z-AUC). Further, the activity, negative = inhibition in [3] (setting [20]) is 19.7% (inactive); in test [3] (setting [21]), 9.1% (inactive). Moreover, the Potency result in test [4], in test [5], in test [6], in test [7], in test [8] and in test [9] was “inactive” in each case. The Potency entry in test [10], in [11], in test [12], in [15], in [13] and in test [14] was “inactive” in each case.

Turning to `COc1cc(OC)c(C(=O)CCCN2CCCC2)c(OC)c1`, the results for the Z-AUC in test [1], in [1] (setting [16]) and in [1] (measured here: PEO4 Z-AUC) were 1.29 (inactive), 0.91 and 0.794, respectively. Also, the z-score was 1.14 in test [2] (setting [17]), 0.362 in test [2] (setting [18]) and -0.41 in [2] (setting [19]). Also, the activity, negative = inhibition is 17.5% (inactive) in [3] (setting [22]) and 11% (inactive) in test [3] (setting [23]). Also, the Potency entry in [4], in test [5], in [6], in [7], in test [8] and in test [9] was “inactive” each time. The Potency entry in test [10], in test [11], in test [12], in [15], in [13] and in test [14] was “inactive” each time.

Regarding `CCc1nc(N)nc(N)c1-c1ccc(Cl)cc1`, the Z-AUC in test [1] was -0.192 (inactive); in [1] (setting [16]), -0.422; in test [1] (measured here: PEO4 Z-AUC), -0.843. Further, the Potency was 0.0501 µM (active) in [3] (parasite line A), 3.16 µM (active) in test [3] (parasite line B), 0.0794 µM (active) in test [4] and 10 µM (active) in [5]. Further, the Potency result in test [6], in test [8], in test [9], in [10], in test [11] and in test [15] was “inactive” in each case. In addition, the Potency result in test [13] and in test [14] was “inactive” each time.

With `Nc1cc(C(Cl)=C(Cl)Cl)c(S(N)(=O)=O)cc1S(N)(=O)=O`, the Z-AUC in test [1] was 1.44 (inactive); in test [1] (setting [16]), 1.19; in test [1] (measured here: PEO4 Z-AUC) it was 1.34. Moreover, the z-score in test [2] (setting [17]) worked out at 1.83; in [2] (setting [18]), 0.22; in test [2] (setting [19]), 0.781. Moreover, the activity, negative = inhibition was -2.96% (inactive) in [3] (setting [22]) and 1.59% (inactive) in [3] (setting [23]). Besides, the Potency entry in [4], in [5], in test [6], in [8], in test [9] and in test [10] was “inactive” each time. For the same molecule, the Potency result in test [11], in [12], in test [15], in [13] and in test [14] was “inactive” in each case.

As for `NNc1nncc2ccccc12`, the Z-AUC in test [1] is 0.571 (inactive); in test [1] (setting [16]) it was 0.709; in test [1] (measured here: PEO4 Z-AUC) it was 0.892. Further, the values for the z-score in test [2] (setting [17]), in [2] (setting [18]) and in test [2] (setting [19]) were -0.0991, 0.525 and 0.517, respectively. Moreover, the activity, negative = inhibition in test [3] (setting [22]) was -1.16% (inactive); in [3] (setting [23]), -10.3% (inactive). The Potency in [5] is 0.891 µM (active); in [8] it was 3.55 µM (active); in test [12], 3.55 µM (active). The Potency entry in test [6], in [9], in [10], in [11], in [15] and in test [13] was “inactive” throughout. In [14], the Potency result was “inactive”.

As to `Cc1c(OCC(F)(F)F)ccnc1CS(=O)c1nc2ccccc2[nH]1` (stereo not drawn), the Z-AUC is 1.49 (inactive) in [1], 0.689 in [1] (setting [16]) and 0.798 in test [1] (measured here: PEO4 Z-AUC). The z-score came to 0.51 in [2] (setting [17]), 0.775 in test [2] (setting [18]) and 0.275 in [2] (setting [19]). For the same molecule, the activity, negative = inhibition in [3] (setting [20]) is -19.3% (inactive); in [3] (setting [21]) it was -5.11% (inactive). For the same molecule, the Potency result in [4], in test [6], in [7], in [8], in test [9] and in test [10] was “inactive” in each case. Moreover, the Potency entry in test [11], in [12], in [15], in [13] and in [14] was “inactive” throughout.

On to `CN(C)C(=O)COC(=O)Cc1ccc(OC(=O)c2ccc(N=C(N)N)cc2)cc1`, for which the values for the Z-AUC in test [1], in [1] (setting [16]) and in test [1] (measured here: PEO4 Z-AUC) were -0.267 (inactive), -0.623 and -0.684, respectively. In addition, the activity, negative = inhibition in test [3] (setting [20]) is -4.03% (inactive); in test [3] (setting [21]), 4.45% (inactive). The Potency result in test [4], in test [5], in [6], in test [7], in test [8] and in test [9] was “inactive” throughout. Also, the Potency result in test [10], in test [11], in test [12], in test [15], in test [13] and in test [14] was “inactive” in each case.
